65 compounds from PubChem BioAssay AID1347418 (Sanford-Burnham Center for Chemical Genomics, 2020) can be followed below.

As a reminder, the inhibition is the relative decrease from the control value, in per cent.

In all, about 1,300 compounds went through this assay and about 750 (58%) were called active. The list shows a part of the results. Values without a mark were called inactive.

The target in this assay is Sulfhydryl oxidase 1 (Homo sapiens) (UniProt O00391). The experiment in a line: QSOX1 enzyme inhibitors, primary screen, biochemical, ROS-Glo H2O2 luminescence, HTS (AID 1347418). The following applies: recombinant QSOX1, ROS-Glo H2O2 luminescence, at 12.5 µM, stronger effect = higher value; active = any value above zero unless noted.
Chain of Sulfhydryl oxidase 1 (Homo sapiens) (O00391 whole entry, looked up): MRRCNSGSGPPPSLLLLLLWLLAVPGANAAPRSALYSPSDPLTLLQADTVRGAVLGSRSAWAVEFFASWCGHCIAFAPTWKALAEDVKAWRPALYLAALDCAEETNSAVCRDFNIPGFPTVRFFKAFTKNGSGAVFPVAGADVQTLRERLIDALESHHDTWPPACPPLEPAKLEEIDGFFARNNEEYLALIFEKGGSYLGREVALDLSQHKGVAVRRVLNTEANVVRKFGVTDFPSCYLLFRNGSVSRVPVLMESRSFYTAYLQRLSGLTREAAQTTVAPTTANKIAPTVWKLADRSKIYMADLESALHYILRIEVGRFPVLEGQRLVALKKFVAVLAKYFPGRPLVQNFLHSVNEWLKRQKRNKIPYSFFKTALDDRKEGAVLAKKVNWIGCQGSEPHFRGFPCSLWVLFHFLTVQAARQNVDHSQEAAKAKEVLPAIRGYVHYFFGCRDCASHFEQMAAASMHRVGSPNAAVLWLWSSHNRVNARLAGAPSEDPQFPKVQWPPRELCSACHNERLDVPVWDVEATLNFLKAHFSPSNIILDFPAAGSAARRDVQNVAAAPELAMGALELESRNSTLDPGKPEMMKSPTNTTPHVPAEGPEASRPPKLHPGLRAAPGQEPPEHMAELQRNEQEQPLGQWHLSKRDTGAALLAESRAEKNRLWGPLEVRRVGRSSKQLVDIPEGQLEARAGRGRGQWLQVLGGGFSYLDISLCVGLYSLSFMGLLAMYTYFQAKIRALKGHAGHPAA
Turning to `CNCCc1ccc(O)c(O)c1`, the inhibition is 7.7% (active).

Regarding `CC(=O)c1c(O)c(C)c(O)c(Cc2c(O)c3c(c(C(=O)/C=C/c4ccccc4)c2O)OC(C)(C)C=C3)c1O`, the inhibition is 0.8% (active). To `CCCN1CCC[C@@H]2Cc3nc(N)ncc3C[C@H]21` belongs -0.3%. `NC(=NCCC[C@H](N)C(=O)O)N[N+](=O)[O-]`: the inhibition is -2.6%. On to `Cc1cccc(C)c1NC1=NCCCS1`, for which the inhibition was 0.2% [setting not given] (active). As to `COc1ccc2[nH]cc(CCN)c2c1`, the inhibition is -1.9% [setting not given]. As for `CC[C@@H](CO)NC(=O)[C@@H]1C=C2c3cccc4[nH]cc(c34)C[C@H]2N(C)C1`, the figure is 6.3% [setting not given] (active); as for `O=C(N[C@H]1CN2CCC1CC2)c1ccc(Cl)cc1`, 0.7% (active). As for `C=CCN1CCC23c4c5ccc(O)c4O[C@H]2C(=O)CC[C@@]3(O)C1C5` (stereo not given in full), the figure is 3.2% [setting not given] (active). To `NC(Cn1oc(=O)[nH]c1=O)C(=O)O` (stereo not given) belongs 2.7% (active); to `CCCN1CCO[C@@H]2c3cc(O)ccc3OC[C@H]21`, 4.3% (active). Turning to `Cc1ncsc1CCCl`, the inhibition is 4.8% (active). As for `NCc1cc(=O)[nH]o1`, the figure is -4.8%; as for `Clc1ccc(N2CC3CCC(C2)N3)nn1`, 1.8% (active); as for `CN1C(=O)CCS(=O)(=O)C1c1ccc(Cl)cc1` (stereo not given), 4.6% (active).

Take `O=C(O)c1nn(Cc2ccc(Cl)cc2Cl)c2ccccc12`: the inhibition is 6.3% [setting not given] (active). To `NCC(CP(=O)(O)O)c1ccc(Cl)cc1` (stereo not given) belongs 0.1% (active). To `COC(=O)N1CCN(C(=O)Cc2ccc(Cl)c(Cl)c2)C(CN2CCCC2)C1` (stereo not given) belongs -0.5%; to `CNCC(O)c1ccc(O)cc1` (stereo not given), 2.1% [setting not given] (active); to `COc1cc(C(O)CN)ccc1O` (stereo not given), 4.4% (active). To `CCCN(CCC)C1CCc2ccc(O)cc2C1` (stereo not given) belongs 3.7% (active); to `CC(=O)[C@H]1CCC2C3CC[C@H]4C[C@H](O)CC[C@]4(C)C3CC[C@@]21C` (stereo not given in full), -2.4% [setting not given]; to `CC[C@@H](C(N)=O)N1CCCC1=O`, -2.6% [setting not given]. On to `CC(C)(C)c1cc(C=C(C#N)C#N)cc(C(C)(C)C)c1O`, for which the inhibition was 27.7% (active). To `CCCN1CCc2cccc3c2[C@H]1Cc1ccc(O)c(O)c1-3` belongs 25.2% (active); to `C=CCN1CC[C@]23CCCCC2[C@H]1Cc1ccc(O)cc13` (stereo not given in full), 4.2% [setting not given] (active). To `O=c1[nH]c2ccccc2n1CCCN1CCC(n2c(=O)[nH]c3cc(Cl)ccc32)CC1` belongs -1.8% [setting not given]; to `CCCN(CCC)[C@@H]1CCc2ccc(O)cc2C1`, 6.3% (active). Take `Cn1c(CCCC(=O)O)nc2cc(N(CCCl)CCCl)ccc21`: the inhibition was 33.3% (active). For `C[C@H](N)CN1CCc2ccc(Br)cc21`, the inhibition was 35.7% (active). To `OCc1cnc[nH]1` belongs -0.7%; to `c1ccc2sc(C3(N4CCCCC4)CCCCC3)cc2c1`, 0.2% (active); to `O=C1CC[C@@]2(O)C3Cc4ccc(O)c5c4C2(CCN3CC2CC2)[C@H]1O5` (stereo not given in full), 1.2% [setting not given] (active). To `CCCN(CCC)C1Cc2cc(OC)c(OC)cc2C1` belongs -0.2%; to `NCCCP(=O)(O)O`, 6.4% (active); to `CN1C2CCC1CC(OC(=O)c1cc(Cl)cc(Cl)c1)C2` (stereo not given), -0.7%. Take `c1ccc(C2(c3ccccc3)CC2C2=NCCN2)cc1` (stereo not given): the inhibition was -0.8%.

As for `COc1ccc2[nH]c3c(c2c1)CCNC3`, the inhibition was 0.8% (active). In the case of `COc1ccc(CNC(=O)/C=C/c2ccc3[nH]cc(CCN(C)C)c3c2)cc1`, the inhibition was 1.8% [setting not given] (active). To `C[Se]C[C@H](N)C(=O)O` belongs 3.9% (active); to `CC1(C(=O)O)C2CCC(O2)C1(C)C(=O)O` (stereo not given), -3.3%; to `Cc1nccc2c1[nH]c1ccccc12`, -2% [setting not given]. As for `C[C@H]1C2Cc3ccc(O)cc3C1(C)CCN2CC1CC1` (stereo not given in full), the figure is 4.5% [setting not given] (active); as for `N=C(N)c1ccc(CS(=O)(=O)F)cc1`, -0.1%; as for `CN(N=O)c1ccc(O)c(O)c1`, 5.2% (active). For the compound `CC(=O)NBr`, the inhibition is -4.9%. As for `Fc1ccc(C(OCCN2CCN(CCCc3ccccc3)CC2)c2ccc(F)cc2)cc1`, the figure is 6.5% (active). On to `NCC1(CC(=O)O)CCCCC1`, for which the inhibition was -2.9% [setting not given]. For `NCC(O)c1ccc(O)cc1` (stereo not given), the inhibition was 6.8% [setting not given] (active).

In the case of `CN(N=O)c1cc(O)ccc1O`, the inhibition was 4.1% (active). As for `Oc1ccc2c3c1O[C@H]1c4oc5ccccc5c4C[C@@]4(O)C(C2)N(CC2CC2)CCC314` (stereo not given in full), the figure is 1.7% [setting not given] (active); as for `CCCn1c(=O)c2[nH]c(C3CCCC3)nc2n(CCCOC(=O)c2ccc(S(=O)(=O)F)cc2)c1=O`, -1.3%; as for `C#CCOC(=O)C1=CCCN(C)C1`, -6.3%. To `CP(=O)(O)C1=CCNCC1` belongs 0.8% (active); to `CC(C)c1cccc(C(C)C)c1O`, 0.9% (active); to `COc1ccccc1N1CCNCC1`, -0.9% [setting not given].

On to `COC[C@H]1OC(=O)c2coc3c2[C@@]1(C)C1=C(C3=O)C2CCC(=O)[C@@]2(C)C[C@H]1OC(C)=O` (stereo not given in full), for which the inhibition is 6% (active). To `COC(=O)[C@@H](N)CCCN=C(N)N[N+](=O)[O-]` belongs 2.4% (active). For `NCCc1ccc(S(=O)(=O)F)cc1`, the inhibition was 5.8% (active). As for `C[C@@H](N)Cc1cnc[nH]1`, the figure is 11.8% (active); as for `O=C(O)CCCc1ccc(N(CCCl)CCCl)cc1`, 4.4% [setting not given] (active); as for `CC[C@@H](CO)NC(=O)[C@@H]1C=C2c3cccc4c3c(cn4C)C[C@H]2N(C)C1`, 1.6% [setting not given] (active).

With `CCCN(CCC)CCc1c[nH]c2ccc(C(N)=O)cc12`, the inhibition is -6.3% [setting not given]. To `CNc1ccc2oc(C[C@H]3O[C@@]4(CC[C@H]3C)O[C@H]([C@H](C)C(=O)c3ccc[nH]3)[C@H](C)C[C@H]4C)nc2c1C(=O)O` belongs 14.2% [setting not given] (active). To `CC(O)(CS(=O)(=O)c1ccc(F)cc1)C(=O)Nc1ccc(C#N)c(C(F)(F)F)c1` (stereo not given) belongs -1.2% [setting not given].
